Measured values: PubChem BioAssay (NCATS)
“And” between values parts separate entries of the source, which are not always exact repeats. Equal entries are not always repeated. Inconclusive results are not listed. Entries that show only a call come without a potency. Some structures have more than one record in an assay (separate samples or runs), and their calls can disagree. A number with no mark means an inactive call. The source made the active and inactive calls. Calls come from the whole dose curve; as a rule, active = well fitted curve in the direction sought with a large enough effect; inconclusive = small, poorly fitted or top-dose-only effect, or another doubt; inactive = no such curve, though single readings can be large; an effect the other way counts as inactive or inconclusive.

Experiments:
Tov-21-G = assay: Primary qHTS to identify gynecologic anti-cancer compounds using libraries of approved drugs and bioactive compounds (AID 1345084); conditions: Gynecologic cancer cell panel viability, ATPlite luminescence, 48 h; series mostly up to 57.5 µM; note: nearly all actives have a fitted effect of over 55% in size
How it was run: (§1)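 48 h compound exposure at 37 C, 5% CO2; five-point qHTS. ATPlite luminescence readout of cell ATP.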

Tov112D = assay: as above; conditions: Gynecologic cancer cell panel viability, ATPlite luminescence, 48 h; series mostly up to 57.5 µM
How it was run: as §1

[1] = Drug repurposing screens with cells derived from glioblastoma tumor samples (AID 1345199); conditions: GBM patient neurospheres viability, ATP luminescence, 48 h; note: nearly all actives have a fitted effect of over 40% in size; note: potency is the fitted concentration of half-maximal effect
How it was run: (§2)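 Four patient lines of CD133+ GBM neurospheres were screened at several concentrations; hits were retested in those lines plus three slower-growing GBM lines, using 48-hour treatment and ATP-based viability.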

astro = assay: as above; conditions: viability, ATP luminescence, 48 h; series mostly up to 45.9 µM
How it was run: as §2

[2] = at 45.9 µM (top of the series), tumour line B
[3] = at 45.9 µM (top of the series), tumour line D
[4] = at 46.1 µM (top of the series), tumour line C

Row | Compound | Potency (Tov-21-G) | Potency (Tov112D) | activity, negative = cell killing [1, 2] | activity, negative = cell killing [1, 3] | activity, negative = cell killing [1, 4] | Potency (astro) | Potency ([1]; tumour line A) | Potency ([1]; tumour line D)
1 | COc1cc(C(=O)OC(COCCC(C)C)CN2CCOCC2)cc(OC)c1OC (stereo unspecified) | inactive | inactive | -6.94% | -4.84% | -4.89% | inactive |  | 
2 | Nc1c(NC/C=C\COc2cc(CN3CCCCC3)ccn2)c(=O)c1=O | inactive | inactive | -4.69% | -28.9% | 3.18% | inactive |  | 
3 | CC(=O)CC/C=C(\C)CC/C=C(\C)CC/C=C(\C)CCC=C(C)C | inactive | inactive | -12.4% | -10.7% | 4.26% | inactive |  | 
4 | CC(=O)O[C@@H]1C(=O)O[C@@H]2[C@H]1OC(=O)[C@@H]2OC(C)=O | inactive | inactive | -13.4% | 5.03% | -4% | inactive |  | 
5 | CC(=O)Nc1ccc(S(=O)(=O)Nc2cc(C)on2)cc1 | inactive | inactive | 4.82% | -21% | -0.236% | inactive |  | 
6 | C[N+]1(C)CCC(OC(=O)C(O)(c2ccccc2)C2CCCC2)C1 (stereo unspecified) | inactive | inactive |  | -7.1% | -3.15% and -15.3% | inactive | 11.2 µM (active) | 
7 | CCc1cc(S(=O)(=O)O)c2cc(C(C)C)cccc1-2 | inactive | inactive | -10.8% | -10.6% | -1.11% | inactive |  | 
8 | O=C(O)c1ccccc1S | inactive | inactive | 0.0031% | 6.57% | 1.53% | inactive |  | 
9 | CCCCCC1Nc2cc(C(F)(F)F)c(S(N)(=O)=O)cc2S(=O)(=O)N1 (stereo unspecified) | inactive | inactive | -8.57% | -19.1% | -6.63% | inactive |  | 
10 | CCOC(=O)NNc1nncc2ccccc12 | inactive | inactive | -5.14% | -7.16% | -13.4% | inactive |  | 
11 | CO[C@]1(NC(=O)CSC(F)F)C(=O)N2C(C(=O)O)=C(CSc3nnnn3CCO)CO[C@H]21 | inactive | inactive | 4.83% | -21.2% | -14% | inactive |  | 
12 | CN(CC1(C)CCCO1)S(=O)(=O)c1ccc(Cl)c(S(N)(=O)=O)c1 (stereo unspecified) | inactive | inactive | -9.01% | -23.5% | 16.1% | inactive |  | 
13 | CCOC(=O)c1ccc(OCCN2C[C@H](O)[C@@H](O)[C@H](O)[C@H]2CO)cc1 | inactive | inactive | 0.0726% | -4.04% | 1.63% | inactive |  | 
14 | O=C1[C@@H]2[C@H]3CC[C@H](C3)[C@@H]2C(=O)N1CCCCN1CCN(c2ncccn2)CC1 | inactive | inactive | -7.9% |  | -10.5% | inactive | 12.6 µM (active) | 
15 | CC(CCc1ccc2c(c1)OCO2)NN (stereo unspecified) | inactive | inactive | -11.1% | -1.96% | -0.872% | inactive |  | 
16 | C[N+](C)(CCOc1ccccc1)Cc1cccs1 | inactive | inactive | -1.12% | -8.83% | -14.1% | inactive |  | 
17 | CCCCCOc1ccc(C2SC(=O)NC2=O)cc1OCC (stereo unspecified) | inactive | inactive | -6.4% | -4.3% | -14.2% | inactive |  | 
18 | N#C/C(=C1/SC[C@@H](c2ccc(Cl)cc2Cl)S1)n1ccnc1 | inactive | inactive | -20.5% and -14.1% |  |  | inactive | 11.2 µM (active) and 20 µM (active) | 11.2 µM (active)

Row | Compound | Potency (Tov-21-G) | Potency (Tov112D) | activity, negative = cell killing [1, 2] | activity, negative = cell killing [1, 3] | activity, negative = cell killing [1, 4] | Potency (astro) | Potency ([1]; tumour line A) | Potency ([1]; tumour line D)
19 | C[C@@H](C1=C(CCN(C)C)Cc2ccccc21)c1ccccn1 | inactive | inactive | -18.9% |  | -5.63% | inactive | 17.8 µM (active) | 
20 | O=S(=O)(O)c1ccc2nc(-c3ccccc3)[nH]c2c1 | inactive | inactive | -3.28% | -9.15% | -23.9% | inactive |  | 
21 | O=C(NN1CCCC1)NS(=O)(=O)c1ccc(Cl)cc1 | inactive | inactive | 1.6% | -25.9% | 2.27% | inactive |  | 
22 | CC1CC(=O)NN=C1c1ccc(NCC(C)(C)NCC(O)COc2cc(Cl)ccc2C#N)cc1 (stereo unspecified) | inactive | inactive | -23.3% | -27.2% |  | inactive | 1.78 µM (active) | 
23 | Cc1cccc(N(C)C(=S)Oc2ccc3c(c2)CCC3)c1 | inactive | inactive | -19.8% |  |  | inactive | 17.8 µM (active) | 20 µM (active)
24 | O=C(O)[C@@H](O)[C@H](O)[C@H](O)[C@@H](O)C(=O)O | inactive | inactive | -15.2% | 6.93% | -6.4% | inactive |  | 
25 | Cn1cc(S(C)=O)c(=O)c2ccc(F)cc21 (stereo unspecified) | inactive | inactive | -9.03% | -4.06% | -1.4% | inactive |  | 
26 | C[C@]12CCC(=O)C=C1CC[C@@H]1[C@@H]2[C@@H](O)C[C@@]2(C)[C@H]1CC[C@]2(O)C(=O)COC(=O)CCC(=O)O | inactive | inactive | -2.56% | -26.6% | -2.87% | inactive |  | 
27 | O=C(O)CCC(=O)OC[C@@H](NC(=O)C(Cl)Cl)[C@H](O)c1ccc([N+](=O)[O-])cc1 | inactive | inactive | -13.2% | -13.5% | -13.1% | inactive |  | 
28 | CC(=O)OC/C=C(C)/C=C/C=C(C)/C=C/C1=C(C)CCCC1(C)C | inactive | inactive | -7.14% | -23.4% | -13.6% | inactive |  | 
29 | CC1(C)S[C@@H]2[C@H](NC(=O)C(c3ccccc3)S(=O)(=O)O)C(=O)N2[C@H]1C(=O)O (stereo partly specified) | inactive | inactive | -7.89% | -16.5% | 4.53% | inactive |  | 
30 | O=[N+]([O-])c1nccn1CO[C@@H](CO)[C@H](O)CO | inactive | inactive | -1.15% | -7.16% | -8.18% | inactive |  | 
31 | CC(=O)OCC(=O)Nc1cc(C#N)cc(NC(=O)COC(C)=O)c1Cl | inactive | inactive | -11% | -1.03% | -3.42% | inactive |  | 
32 | CCCCNc1ccc(C(=O)OCCN(CC)CC)cc1 | inactive | inactive |  |  | -27.5% | inactive | 14.1 µM (active) | 14.1 µM (active)
33 | O=C(O)/C=C(\CC(=O)O)C(=O)O | inactive | inactive | -11.5% | -18% |  | inactive | 20 µM (active) | 
34 | OC[C@]1(O)OC[C@@H](O)[C@H](O)[C@@H]1O | inactive | inactive | 6.45% | -1.03% | 12.8% | inactive |  | 
35 | CCCCCC[C@@H](CCC)C(=O)O | inactive | inactive | -11.8% | -7.11% | -6.46% | inactive |  | 
36 | CO/N=C(/C(=O)N[C@@H]1C(=O)N2C(C(=O)[O-])=C(C[n+]3ccn4ncccc43)CS[C@H]12)c1nsc(N)n1 | inactive | inactive | -6.03% and -3.53% | -11.1% and -14% |  | inactive | 8.91 µM (active) | 
